Assay results taken from PubChem BioAssay AID1159569 (Broad Institute, 2015).
Measured potencies and affinities stand elsewhere. Inconclusive results are not listed. Values without a mark were called inactive. The rule behind the calls is not given here.

experiment: toxicity to human HepG2 hepatoma cells – cell-based, plate reader, dry powder samples, cytotoxicity control, dose response (AID 1159569); conditions: HepG2 cytotoxicity counterscreen; series mostly up to 50 µM; activity change, negative = cytotoxicity: at the top concentration

| Compound | activity change, negative = cytotoxicity |
| --- | --- |
| C[C@@H]1CN([C@@H](C)CO)C(=O)c2cccc(NC(=O)c3nc4ccccc4s3)c2O[C@H]1CN(C)C(=O)NC1CCCCC1 | -13.8% |
| COc1ccc(NC(=O)N2CCCCN3[C@H](CO)[C@H](c4ccc(C#Cc5ccccn5)cc4)[C@@H]3C2)cc1 | -9.61% |
| O=C(c1ccccc1F)N1CC(=O)N2[C@H](C1)[C@@H](c1ccc(-c3cccnc3)cc1)[C@@H]2CO | 2.48% |
| CN1c2ccc(C#Cc3cccnc3)cc2[C@H]2[C@H](CCN2S(=O)(=O)c2ccc(F)cc2)[C@H]1CO | -33.4% [at 46 µM] |
| COc1cccc(-c2cccc(-c3nc(C(=O)NCc4ccc(Oc5ccccc5)cc4)cc4c3[C@@H](CCO)N(S(=O)C(C)(C)C)C4)c2)c1 (stereo partly specified) | -3.88% |
| O=C(C1CCCC1)N1CC2(C1)[C@@H](c1ccccc1)[C@H](CO)N2Cc1ccc(Cl)cc1 | -21.2% |
| CCCNC(=O)Nc1ccc2c(c1)OC[C@@H](C)N(Cc1ccccc1)C[C@@H](C)[C@H](OC)CN(C)C2=O | -20.7% |
| CCCC(=O)N1CC2(C1)CN(S(=O)(=O)c1ccc(C)cc1)[C@@H](CO)c1[nH]c3cc(OC)ccc3c12 | -20.5% |
| C[C@@H]1CN([C@@H](C)CO)C(=O)c2cccc(NC(=O)Nc3ccc4c(c3)OCO4)c2O[C@@H]1CN(C)C(=O)Nc1ccc2c(c1)OCO2 | -9.01% |
| CC(C)NC(=O)Nc1ccc2c(c1)C(=O)N(C)[C@H]1CC[C@H](CC(=O)Nc3ccccc3)O[C@H]1CO2 | -9.14% |
| CCCC#Cc1ccc([C@H]2[C@@H](CO)N(C(=O)C3CCCCC3)[C@H]2C#N)cc1 | -36.5% |
| COc1ccc2c3c([nH]c2c1)[C@H](CO)N(C(=O)C1CCCCC1)CC31CCN(Cc2nccs2)CC1 | 0.429% |
| COc1ccc(C#Cc2ccc3c(c2)O[C@H](CN(C)S(=O)(=O)c2ccccc2F)[C@@H](C)CN([C@H](C)CO)S3(=O)=O)cc1 | -10.9% |
| COCC#Cc1ccc(CC[C@H]2O[C@H]3CC[C@H](CO)O[C@H]3C[C@@H]2n2cc(C3CC3)nn2)cc1 | -15.9% |
| COc1ccc2c3c(n(C)c2c1)[C@@H](CO)N(C(=O)c1ccc(F)cc1)CC31CCN(C(=O)Nc2ccc(F)cc2)CC1 | 5.35% [at 16 µM] |
| COc1cccc(C#Cc2ccc([C@H]3[C@@H](CO)N(C(=O)C4CCC4)[C@H]3C#N)cc2)c1 | -47.8% |

| Compound | activity change, negative = cytotoxicity |
| --- | --- |
| COc1ccc(C#Cc2ccc3c(c2)[C@H]2[C@H](CCN2C(=O)C2CCCC2)[C@@H](CO)N3)cc1 | -20.4% |
| C/C=C/c1ccccc1[C@H]1[C@@H](C#N)N(C(=O)NC2CCCC2)[C@H]1CO | -49.4% |
| CC(C)(C)S(=O)N1Cc2cc(C(=O)NCc3ccc4c(c3)OCO4)nc(-c3cccc(-c4cc5ccccc5o4)c3)c2[C@H]1CCO (stereo partly specified) | -1.66% |
| C[C@@H]1CN([C@H](C)CO)C(=O)c2cccc(NC(=O)c3nc4ccccc4s3)c2O[C@H]1CN(C)C(=O)Nc1ccc(C(F)(F)F)cc1 | -16.7% |
| COc1ccc2c3c(n(C)c2c1)[C@@H](CO)N(C(=O)c1ccccc1)CC31CCN(C(=O)c2ccccc2)CC1 | -16.1% |
| C[C@H](CO)N1C[C@H](C)[C@@H](CN(C)C(=O)Nc2ccc(-c3ccccc3)cc2)OCc2ccccc2-c2c(n(C)c3ccccc23)C1=O | 7.2% |
| COc1ccccc1S(=O)(=O)N(C)C[C@@H]1OCc2ccccc2-c2c(n(C)c3ccccc23)C(=O)N([C@@H](C)CO)C[C@@H]1C | -23.5% |
| C[C@H](CO)N1C[C@H](C)[C@@H](CN(C)C(=O)Nc2cccc3ccccc23)Oc2ccc(NC(=O)Nc3ccc(C(F)(F)F)cc3)cc2C1=O | -10.9% |
| C[C@@H]1CN([C@@H](C)CO)S(=O)(=O)c2ccc(C#CC3CCCC3)cc2O[C@H]1CN(C)C(=O)Cc1ccncc1 | -34.8% |
| C/C=C/c1ccc2c(c1)[C@H]1[C@H](CCN1S(=O)(=O)c1ccccc1C)[C@@H](CO)N2 | -13.2% |
| COc1ccc2c3c(n(C)c2c1)[C@@H](CO)N(C(=O)C1CCC1)CC31CN(C(=O)Nc2cccc(F)c2)C1 | -32.2% |
| C[C@@H]1CN([C@H](C)CO)C(=O)c2cccc(NC(=O)c3ccc(-c4nccs4)cc3)c2O[C@H]1CN(C)Cc1ccc(C(F)(F)F)cc1 | -17.9% |
| COc1ccc(NC(=O)N(C)C[C@H]2Oc3c(NC(=O)Nc4ccccc4)cccc3C(=O)N([C@@H](C)CO)C[C@H]2C)cc1 | -9.45% |
| COc1ccc(NC(=O)N(C)C[C@@H]2Oc3c(NC(=O)c4nc5ccccc5s4)cccc3C(=O)N([C@@H](C)CO)C[C@H]2C)cc1 | -23% |
| CCC(=O)N1CCC2(CC1)CN(S(=O)(=O)c1ccccc1)[C@@H](CO)c1[nH]c3cc(OC)ccc3c12 | -22.3% |
